Results filed as inconclusive are left out. The source made the active and inactive calls. Calls come from the whole dose curve; as a rule, active = well fitted inhibition curve with a large enough effect; inconclusive = small, poorly fitted or top-dose-only effect; inactive = flat fitted curve, though single readings scatter.

Common to all, as to experiment: qHTS profiling for inhibitors of Plasmodium falciparum proliferation (AID 504749); note: nearly all actives have a fitted effect of over 60% in size
Holding throughout (conditions): P. falciparum in erythrocytes, SYBR Green DNA, 72 h; series mostly up to 28.7 µM

Test [1] concerns 7G8. The method, boiled down: (§1)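 SYBR Green fluorescence (ex 485 nm, em 535 nm) reports parasite DNA after 72 h compound exposure of infected red cells at 0.3% parasitemia, 2.5% hematocrit; signal normalized to 0.29 uM artemisinin and vehicle wells.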
The subject of test [2] is AA1029. The method, boiled down:
as §1

Test [3] concerns AS120. The method, boiled down:
as §1

Test [4] deals with ATS189. The method, boiled down:
as §1

Test [5] has as its system ATS95. The method, boiled down: as §1
The test system of test [6] is C2A. The method, boiled down:
as §1

Test [7] concerns CP185. The method, boiled down:
as §1

Test [8] relates to CP191. The method, boiled down:
as §1

Test [9] deals with CP192. The method, boiled down:
as §1

Test [10] relates to CP194. In a few lines: as §1
Test [11] deals with CP201. The method, boiled down: as §1
The subject of test [12] is CP203. In a few lines:
as §1

Test [13] relates to CP211. The method, boiled down:
as §1

The subject of test [14] is CP215. In a few lines:
as §1

The test system of test [15] is CP217. The method, boiled down: as §1
The subject of test [16] is CP237. In a few lines:
as §1

Test [17] has as its system CP238. The method, boiled down: as §1
Test [18] concerns CP247. The method, boiled down:
as §1

Test [19] has as its system CP250. In a few lines: as §1
In test [20] the test system is CP252. In a few lines:
as §1
Potency is the fitted concentration of half-maximal effect.

With `CC(=O)Oc1cc(C(F)(F)F)ccc1C(=O)O`, the Potency result in test [1], in [2], in test [3], in test [4], in test [5] and in test [6] was “inactive” throughout. In addition, the Potency result in test [7], in [8], in test [9], in [10], in test [11] and in test [12] was “inactive” in each case. The Potency result in test [13], in [14], in test [15], in test [16], in [17] and in [18] was “inactive” in each case. In addition, the Potency entry in test [19] and in test [20] was “inactive” throughout.
On to `COC1=C(OC)C(=O)C(C/C=C(\C)CC/C=C(\C)CC/C=C(\C)CC/C=C(\C)CC/C=C(\C)CC/C=C(\C)CC/C=C(\C)CC/C=C(\C)CC/C=C(\C)CCC=C(C)C)=C(C)C1=O`, for which the Potency result in test [1], in test [2], in [3], in test [4], in test [5] and in test [6] was “inactive” throughout. Also, the Potency entry in [7], in test [8], in [9], in test [10], in test [11] and in [12] was “inactive” throughout. For the same molecule, the Potency result in test [13], in test [14], in [15], in [16], in test [17] and in test [18] was “inactive” in each case. Besides, the Potency entry in [19] and in test [20] was “inactive” throughout.
On to `CN(CCO)CC(O)Cn1cnc2c1c(=O)n(C)c(=O)n2C` (stereo not given) (tested in a mixture with another compound), for which the Potency result in test [1], in [2], in test [3], in test [4], in test [5] and in test [6] was “inactive” throughout. In addition, the Potency entry in [7], in test [8], in [9], in test [10], in test [11] and in [12] was “inactive” each time. Further, the Potency result in [13], in [14], in test [15], in [16], in test [17] and in test [18] was “inactive” in each case. Besides, the Potency result in test [19] and in [20] was “inactive” throughout.
Consider `c1ccc2ccccc2c1`, for which the Potency entry in [1], in test [2], in test [3], in test [4], in [5] and in [6] was “inactive” in each case. The Potency result in test [7], in test [8], in test [9], in [10], in [11] and in [12] was “inactive” throughout. The Potency entry in test [13], in test [14], in test [15], in [16], in [17] and in [18] was “inactive” throughout. The Potency entry in test [19] and in test [20] was “inactive” each time.
As to `NCCO/C=C/[C@H](N)C(=O)O`, the Potency result in test [1], in test [2], in test [3], in test [4], in test [5] and in [6] was “inactive” in each case. In addition, the Potency entry in [7], in test [8], in test [9], in test [10], in test [11] and in test [12] was “inactive” in each case. In addition, the Potency entry in test [13], in test [14], in test [15], in [16], in test [17] and in test [18] was “inactive” each time. In addition, the Potency entry in [19] and in test [20] was “inactive” each time.
In the case of `C[C@H]1O[C@@H](O[C@H]2[C@@H](O)C[C@H](O[C@H]3[C@@H](O)C[C@H](O[C@H]4CC[C@@]5(C)[C@H](CC[C@@H]6[C@@H]5C[C@@H](O)[C@]5(C)[C@@H](C7=CC(=O)OC7)CC[C@]65O)C4)O[C@@H]3C)O[C@@H]2C)C[C@H](O)[C@@H]1O`, the Potency in test [1] was 11.2 µM (active). Moreover, the Potency entry in [2], in test [3], in test [4], in test [5], in test [6] and in test [7] was “inactive” in each case. For the same molecule, the Potency result in test [8], in test [9], in test [10], in [11], in [12] and in [13] was “inactive” in each case. In addition, the Potency entry in [14], in test [15], in test [16], in [17], in [18] and in test [19] was “inactive” each time. The Potency result in test [20] was “inactive”.
Consider `O=C1c2ccccc2C(=O)c2c1ccc(O)c2O`, for which the Potency result in test [1], in test [2], in [3], in test [4], in [5] and in test [6] was “inactive” in each case. Further, the Potency result in [7], in test [8], in [9], in test [10], in test [11] and in test [12] was “inactive” throughout. The Potency entry in [13], in [14], in test [15], in test [16], in test [17] and in [18] was “inactive” in each case. Also, the Potency entry in [19] and in test [20] was “inactive” throughout.
With `NCC[C@H](O)C(=O)N[C@@H]1C[C@H](N)[C@@H](O[C@H]2O[C@H](CN)CC[C@H]2N)[C@H](O)[C@H]1O[C@H]1O[C@H](CO)[C@@H](O)[C@H](N)[C@H]1O`, the Potency entry in test [1], in test [2], in test [3], in test [4], in test [5] and in test [6] was “inactive” throughout. Also, the Potency result in test [7], in [8], in test [9], in test [10], in test [11] and in test [12] was “inactive” in each case. In addition, the Potency result in test [13], in test [14], in test [15], in test [16], in [17] and in test [18] was “inactive” in each case. The Potency entry in test [19] and in test [20] was “inactive” each time.
Regarding `CC(=O)N[C@@H]1C(O[C@H]2O[C@H](C(=O)O)C(O)[C@H](O)[C@H]2O)[C@H](O)[C@@H](CO)O[C@H]1O[C@@H]1C(C(=O)O)O[C@@H](O[C@H]2[C@H](O)[C@@H](CO)OC(O)[C@@H]2NC(C)=O)[C@H](O)[C@H]1O` (stereo not given in full), the Potency result in [1], in test [2], in [3], in test [4], in test [5] and in test [6] was “inactive” in each case. Also, the Potency result in test [7], in test [8], in test [9], in test [10], in test [11] and in test [12] was “inactive” throughout. Also, the Potency entry in test [13], in test [14], in test [15], in test [16], in test [17] and in test [18] was “inactive” in each case. Further, the Potency entry in [19] and in test [20] was “inactive” throughout.
Take `CC(C)(COP(=O)(O)OP(=O)(O)OC[C@H]1O[C@@H](n2cnc3c(N)ncnc32)[C@H](O)[C@@H]1OP(=O)(O)O)C(O)C(=O)NCCC(=O)NCCS` (stereo not given in full): the Potency entry in [1], in [2], in [3], in test [4], in [5] and in test [6] was “inactive” in each case. Moreover, the Potency result in test [7], in [8], in test [9], in test [10], in test [11] and in test [12] was “inactive” each time. The Potency entry in test [13], in [14], in [15], in [16], in test [17] and in test [18] was “inactive” throughout. The Potency entry in test [19] and in test [20] was “inactive” each time.
For `CC1(O)CCC(C(C)(C)O)CC1` (stereo not given), the Potency result in test [1], in [2], in test [3], in test [4], in test [5] and in test [6] was “inactive” in each case. For the same molecule, the Potency result in [7], in [8], in test [9], in test [10], in [11] and in test [12] was “inactive” each time. Besides, the Potency entry in [13], in test [14], in test [15], in test [16], in test [17] and in [18] was “inactive” throughout. In addition, the Potency entry in test [19] and in test [20] was “inactive” in each case.
Regarding `CCc1ncnc2cc(OC)c(OC)cc12`, the Potency entry in test [1], in test [2], in test [3], in test [4], in test [5] and in test [6] was “inactive” each time. In addition, the Potency entry in test [7], in test [8], in [9], in test [10], in test [11] and in test [12] was “inactive” each time. In addition, the Potency entry in [13], in [14], in test [15], in test [16], in test [17] and in test [18] was “inactive” each time. Further, the Potency entry in test [19] and in test [20] was “inactive” in each case.
`CC(C)c1nc(N(C)S(C)(=O)=O)nc(-c2ccc(F)cc2)c1/C=C/C(O)CC(O)CC(=O)O` (stereo not given): the Potency entry in test [1], in test [2], in [3], in test [4], in test [5] and in test [6] was “inactive” throughout. For the same molecule, the Potency result in test [7], in test [8], in test [9], in [10], in [11] and in test [12] was “inactive” each time. Moreover, the Potency entry in test [13], in test [14], in [15], in test [16], in [17] and in [18] was “inactive” each time. For the same molecule, the Potency entry in test [19] and in test [20] was “inactive” throughout.

(Values after PubChem BioAssay (NCATS).)
